Screens from PubChem BioAssay.
An excerpt weighted towards active compounds, which were near 5.4% of everything screened.
SMARCA2 act: activators of SMARCA2 function; activation, % at 9.1 µM; MG213 cells, MMTV-luciferase reporter, dexamethasone, overnight; actives 1% (n = 370,000); AID 652017; in the data active = activation above about 7.8%
GASC-1 inh: inhibitors of human GASC-1 (JMJD2C) demethylase. Q9H3R0. GST-JMJD2C(1-420) H3K9me3 demethylation, DELFIA europium. inhibition, % at 2.35 µM. actives 0.069% (n = 330,000);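 active = more than half of a compound's replicate wells show inhibition beyond 50%, single wells judged on their own value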;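 note: signal counts dimethyl H3K9 product captured on neutravidin plate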
Target sequence (Q9H3R0 1-420 limits assumed): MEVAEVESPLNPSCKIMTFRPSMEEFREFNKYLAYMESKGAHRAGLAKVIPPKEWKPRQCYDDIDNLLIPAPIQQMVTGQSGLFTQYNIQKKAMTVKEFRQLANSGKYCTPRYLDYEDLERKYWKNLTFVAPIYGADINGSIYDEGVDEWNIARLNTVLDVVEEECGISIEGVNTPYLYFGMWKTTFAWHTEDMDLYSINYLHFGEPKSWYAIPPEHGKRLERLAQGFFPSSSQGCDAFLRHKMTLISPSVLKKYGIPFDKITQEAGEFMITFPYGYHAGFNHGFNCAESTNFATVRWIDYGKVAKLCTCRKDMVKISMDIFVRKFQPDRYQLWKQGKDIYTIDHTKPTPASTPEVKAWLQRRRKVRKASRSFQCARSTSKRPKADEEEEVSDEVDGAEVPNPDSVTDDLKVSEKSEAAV
Exocytosis inh: blocks lytic granule exocytosis. TALL-104 LAMP-1 surface exposure, flow cytometry; cells stimulated with thapsigargin and PMA. inhibition, % at 10 µM. actives 0.66% (n = 360,000). AID 651702;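 active = inhibition above about 55%, limit read from the data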
beta cell repl: MIN6 beta-cell proliferation induction | MIN6 cells proliferation, ATPlite luminescence, 48 h; cells starved in 0.2% serum; 100% = growth in 10% serum | proliferation, % at 10 µM | actives 0.29% (n = 330,000);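 active = compounds whose signal lies at least 3.5 SD above the mean of all wells on their plate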
ALR H2O2 inh: inhibitors of human sulfhydryl oxidase ALR; actives 3.8% (n = 290,000); inhibition, % (test concentration not listed); P55789; AID 485317; purified ALR, DTT oxidation, H2O2 HRP-luminol luminescence;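 active = mean replicate inhibition above about 79%, with every replicate also reaching it, limit read from the data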
Target sequence (P55789 whole entry, looked up): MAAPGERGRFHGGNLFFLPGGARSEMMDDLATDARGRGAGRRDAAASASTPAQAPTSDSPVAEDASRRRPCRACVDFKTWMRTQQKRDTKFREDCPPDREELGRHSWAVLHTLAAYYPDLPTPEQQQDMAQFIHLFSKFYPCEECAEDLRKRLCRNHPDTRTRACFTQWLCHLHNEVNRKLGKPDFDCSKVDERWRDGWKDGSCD
M18AAP inhibitor: blocks P. falciparum M18 aspartyl aminopeptidase | actives 1.2% (n = 290,000) | AID 1822 | recombinant PfM18AAP, H-Glu-NHMec fluorogenic cleavage | inhibition, % at 7.35 µM;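 active = inhibition above the campaign mean inhibition over all tested compounds plus 3 SD, cut at about 28% in these data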
Large screens that a line does not name were inactive.

CCn1c(CNc2ccc(C)cc2)nnc1SCC(=O)NCc1ccccc1	ALR H2O2 inh 86
COc1ccc(-n2c(SCC(=O)Nc3ccc(Cl)cc3)nc(O)c(Cc3ccccc3)c2=O)cc1	none
CCc1ccccc1N1CSC2=C(C#N)C(c3cc(OC)c(OC)cc3OC)CC(=O)N2C1 (configuration not stated)	M18AAP inhibitor 37
COc1cc(/C=C2/C(=N)N3C(c4ccccc4)=CSC3=NC2=O)ccc1OCC(=O)O	ALR H2O2 inh 99
COc1cccc(C(=O)N/N=C/c2ccc(OC3CSC3)cc2)c1	none
Cc1noc(C)c1CSCC(=O)NC1=NCCS1	ALR H2O2 inh 97.2
CCN(CC)c1ccc2cc(NC(=O)CCC(=O)O)c(=O)oc2c1	ALR H2O2 inh 99
COC(=O)C1=C(C)N(C)C(=NCC2CC2)NC1c1ccc(Cl)cc1 (configuration not stated)	none (no result: GASC-1 inh, Exocytosis inh, beta cell repl, ALR H2O2 inh, M18AAP inhibitor)
CC1(C)CC(=O)C2=C(C1)c1c(ccc3ccccc13)NC2c1ccc(C(=O)O)cc1 (configuration not stated)	none
O=C1CCCC/C1=N\Nc1ccc(OCc2ccccc2)cc1	ALR H2O2 inh 99
c1ccc(-n2c(SCc3cccc4ccccc34)nnc2-c2ccncc2)cc1	none (no result: GASC-1 inh, Exocytosis inh, beta cell repl, ALR H2O2 inh, M18AAP inhibitor)
Cc1ccc(N2NC(=O)/C(=C/c3ccc(-c4ccc(Cl)c(C(=O)O)c4)o3)C2=O)cc1	ALR H2O2 inh 99
Cc1ccc(C2CC(c3ccco3)n3ncnc3N2)cc1 (configuration not stated)	none
CCn1c(-c2ccccc2O)n[nH]c1=S	ALR H2O2 inh 92.2
CN(C)c1cccc(/C=C2\CC3(OC(=O)c4ccc(F)cc4)CCCN2C3)c1 (configuration not stated)	none (no result: GASC-1 inh, Exocytosis inh, beta cell repl, ALR H2O2 inh, M18AAP inhibitor)
COC(=O)c1sc(NC(=O)c2cc3c(s2)CCCC3)nc1C	GASC-1 inh 59.8
C=CCN(CC#Cc1ccccc1)CC=C	none (no result: GASC-1 inh, Exocytosis inh, beta cell repl, ALR H2O2 inh, M18AAP inhibitor)
C/C(=N/Nc1ccc([N+](=O)[O-])cc1)c1ccc(C)cc1C	ALR H2O2 inh 98
O=[N+]([O-])c1cccc(C(=Nc2ccc(Cl)cc2)NO)c1	ALR H2O2 inh 84.9
Cc1ccc(Nc2c(-c3ccc(N4CCOCC4)cc3)nc3ncccn23)cc1C	ALR H2O2 inh 94.0
COC(=O)c1cc2c(c3c4cc(C)ccc4n(S(=O)(=O)c4ccc(OC)cc4)c13)C(=O)N(Cc1ccccc1)C2	none (no result: GASC-1 inh, Exocytosis inh, beta cell repl, ALR H2O2 inh, M18AAP inhibitor)
CCOC(=O)C1=C(COC(=O)/C=C/c2ccc(Cl)cc2)NC(=O)NC1C (configuration not stated)	none
Cc1cccc(C)c1NC(=O)C(c1cc2ccccc2o1)N1CCC(c2ccccc2)CC1 (configuration not stated)	none (no result: GASC-1 inh, beta cell repl, ALR H2O2 inh, M18AAP inhibitor)
CCCC(=O)Nc1sc(C(=O)Nc2cccc(N)c2)c(C)c1C(=O)OC	ALR H2O2 inh 98
Nn1c(SCC(=O)Nc2ccc3c(c2)OCCO3)nnc(CCC(=O)O)c1=O	ALR H2O2 inh 93
Cc1sc2ncnc(N/N=C/c3ccc(O)cc3)c2c1C	none
FC(F)(F)C1=CC(c2ccc(Cl)cc2)=NCCN1	ALR H2O2 inh 98.9
CCN(CC)CCN1c2ccccc2Sc2ccc3ccccc3c21	ALR H2O2 inh 98
COc1ccc(N=c2sc3ccccc3n2C)cc1	ALR H2O2 inh 98
Cc1n[nH]c(C)c1S(=O)(=O)NCCc1c[nH]c2ccccc12	none (no result: GASC-1 inh, Exocytosis inh, beta cell repl, ALR H2O2 inh, M18AAP inhibitor)
O=C(O)CC1S/C(=N/N=C/c2ccc(-c3ccccc3[N+](=O)[O-])o2)NC1=O (configuration not stated)	ALR H2O2 inh 98
O=C(COc1cccc2cccnc12)N/N=C/c1ccc(O)cc1	ALR H2O2 inh 99
COc1cc(/C=C2/C(=O)CNC2=O)ccc1O	ALR H2O2 inh 99
O=C(c1ccc(Br)cc1)N1CCN(Cc2ccccc2)CC1	none
COc1ccc(OC)c(NC(=O)CCN2CCN(c3ccccc3)CC2)c1	ALR H2O2 inh 92.3
CN(C)c1ccc(/C=N/NC(=O)c2sccc2-n2cccc2)cc1	ALR H2O2 inh 99
CCOC(=O)c1c(CSc2ccc(C)cc2)n(C)c2cc(Br)c(O)c(CN(C)C)c12	ALR H2O2 inh inconclusive
O=C(CCNS(=O)(=O)c1ccc2[nH]c(=O)oc2c1)Nc1cccc(Br)c1	SMARCA2 act 7.8
COc1ccc(/C=C2\SC(N3CCCCC3)=NC2=O)cc1OC	none
O=C(NNC(=O)C1[C@H]2CCCC[C@@H]12)c1ccc(=O)oc1 (some centres not stated)	ALR H2O2 inh 95.9
N#C/C(=C\c1c[nH]c2ccccc12)C(N)=O	none
NC(CO)C(=O)NNCc1ccc(O)c(O)c1O (configuration not stated)	GASC-1 inh inconclusive, M18AAP inhibitor 29
O=C(O)C(c1ccccc1)N1C(=O)/C(=C/c2cccs2)SC1=S (configuration not stated)	ALR H2O2 inh 98.2
O=C(CSc1nccc(=O)[nH]1)Nc1cccc(S(=O)(=O)N2CCOCC2)c1	none
COC(=O)c1cc2c(c3c4cc(F)ccc4n(S(=O)(=O)c4ccccc4)c13)C(=O)N(Cc1ccc(C(F)(F)F)cc1)C2	none (no result: GASC-1 inh, Exocytosis inh, beta cell repl, ALR H2O2 inh, M18AAP inhibitor)
O=C(NNC(=S)Nc1ccc(Br)cc1)c1ccccc1	ALR H2O2 inh 97
CCOC(=O)[C@@]12CN(C(=O)OC(C)(C)C)CC=C1N(Cc1ccc(OC)cc1)C(=O)[C@H]2CC(=O)N1CCN(C(=O)C2CC2)CC1	none (no result: GASC-1 inh, Exocytosis inh, beta cell repl, ALR H2O2 inh, M18AAP inhibitor)
COc1ccc(OCC(=O)Nc2nc3ccc(NC(C)=O)cc3s2)cc1	none
O=C(c1cccc(-c2ccc(O)cc2)c1)N1CCOCC1	ALR H2O2 inh 99
Cc1ccc(N2C(=O)CC(SCC(=O)Nc3ccc(S(N)(=O)=O)cc3)C2=O)cc1 (configuration not stated)	ALR H2O2 inh 99
COc1cccc(N2CCN(Cc3cccnc3)CC2)c1	ALR H2O2 inh 91
C=CCN1C(=O)[C@H](CC(=O)N2CCCCC2)[C@@]2(C(=O)OCC)CCCC=C12	none (no result: GASC-1 inh, Exocytosis inh, beta cell repl, ALR H2O2 inh, M18AAP inhibitor)
Cc1ccc(S(=O)(=O)Cc2ccc(C(=O)N3CCN(c4ccccn4)CC3)o2)cc1	ALR H2O2 inh 97.5
Cc1ccc2c(c1)C(CS(=O)(=O)NCCc1ccccc1)NC2 (configuration not stated)	none (no result: GASC-1 inh, Exocytosis inh, beta cell repl, ALR H2O2 inh, M18AAP inhibitor)
N#Cc1ccc(OC[C@@H](O)CN2CCC(C(O)(c3ccccc3)c3ccccc3)CC2)cc1	none (no result: GASC-1 inh, Exocytosis inh, beta cell repl, ALR H2O2 inh, M18AAP inhibitor)
CCOC(=O)N[C@H](C(=O)N1CCC[C@H]1C(=O)NCCc1ccccc1Cl)c1ccccc1	none (no result: GASC-1 inh, Exocytosis inh, beta cell repl, ALR H2O2 inh, M18AAP inhibitor)
O=C1CSC(=S)N1c1ccccc1	none (no result: GASC-1 inh, beta cell repl, ALR H2O2 inh, M18AAP inhibitor)
CCN(CC)c1ccc(N2C(=O)CSC2=S)cc1	ALR H2O2 inh 98.5
CCCCNC(=O)C[C@H]1C[C@@]2(C(=O)OC)C(=C[C@H](C3CCCC3)O[C@@H]2C)N(CCC2=CCCCC2)C1=O	none (no result: GASC-1 inh, Exocytosis inh, beta cell repl, ALR H2O2 inh, M18AAP inhibitor)
CCCc1cc(-c2n[nH]c(=S)n2C(C)c2ccccc2)cs1 (configuration not stated)	none
CC(=O)Nc1ccc(S(=O)(=O)Nc2nc3ccccc3nc2Nc2ccccc2)cc1	none (no result: ALR H2O2 inh)
